Candida biofilm: kills Candida albicans biofilms. inhibition, % at 6 µM. 85,000 tested, 0.14% active. C. albicans biofilm + clotrimazole, Alamar Blue. AID 834;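 active means inhibition above 20%; inactive means inhibition below 20%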;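 further: preformed 24 hr biofilms exposed to compound for 48 hr; 0% = biofilm without compound and 100% = blank killed by clotrimazole plus chlorhexidine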
ERb SRC1 inh: blocks coactivator binding to human estrogen receptor beta | Q92731 | TR-FRET ER-beta LBD / SRC1-Cy5 peptide binding; receptor agonist-loaded with 1 µM estradiol | inhibition, % at 25.6 µM | 86,000 tested, 1.3% active;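 active means compounds whose percent inhibition of the receptor-coactivator binding signal exceeds about 50% in the single-dose screen, limit read from the data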;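 further: 0% = receptor plus peptide wells without compound and 100% = peptide-only wells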
Smad3 FoxH1 inh: blocks human Smad3 binding to FoxH1 peptide. TR-FRET Smad3/Dy647-FoxH1 peptide binding, europium anti-His. P84022. inhibition, % at 25 µM. 88,000 tested, 0.29% active. AID 630;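 active means compounds that reduce the energy-transfer binding signal between the protein and its labelled peptide by more than half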;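 further: 0% = Smad3 plus labelled peptide maximal FRET and 100% = peptide-only background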
Target sequence (P84022 whole entry, looked up): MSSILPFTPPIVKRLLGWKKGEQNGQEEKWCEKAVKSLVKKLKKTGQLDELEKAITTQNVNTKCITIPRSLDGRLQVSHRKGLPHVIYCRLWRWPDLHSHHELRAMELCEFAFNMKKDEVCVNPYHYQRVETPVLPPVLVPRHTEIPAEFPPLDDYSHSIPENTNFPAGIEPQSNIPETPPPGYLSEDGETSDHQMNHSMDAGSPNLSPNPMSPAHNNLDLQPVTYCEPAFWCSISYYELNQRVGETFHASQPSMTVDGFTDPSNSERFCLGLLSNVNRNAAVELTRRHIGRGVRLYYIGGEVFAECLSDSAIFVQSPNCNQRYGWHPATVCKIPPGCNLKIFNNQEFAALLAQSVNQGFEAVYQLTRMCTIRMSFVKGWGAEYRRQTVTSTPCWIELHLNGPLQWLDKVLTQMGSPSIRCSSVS
ERa coact pot: ER-alpha (human) coactivator binding potentiation; TR-FRET ERalpha-LBD/SRC-Cy5 coactivator binding, 2 h; 100 = basal binding, no effect; coactivator binding (% of control), % at 25.6 µM; 86,000 tested, 1.3% active; in the data active means activity above about 200%;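 further: binding measured in presence of low estradiol as agonist stimulus; 0% = peptide alone without receptor and 100% = receptor with peptide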
MT1-MMP txn act: MT1-MMP promoter transcription activation; HT1080 MT1-MMP promoter luciferase reporter, luminescence, overnight; hits give high values; 86,000 tested, 0.16% active; activation factor at 10 µM;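 active means activation factor of at least 2 for MT1-MMP transcription at 10 µM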
ERa coact inh: ER-alpha (human) coactivator binding inhibition; P03372; TR-FRET ER-alpha LBD / SRC-1 peptide, estradiol-bound; inhibition, % at 25.6 µM; 86,000 tested, 1.7% active; AID 629; in the data active means inhibition above about 50%;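 further: 0% = receptor plus peptide control and 100% = peptide only without receptor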
An asterisk follows results filed as active; . = no result shown; [ ] = remark or other dose. Most compounds without a hit are left out; they make up all but 3.8% or so of the library.

SMILES	Candida biofilm	ERb SRC1 inh	Smad3 FoxH1 inh	ERa coact pot	MT1-MMP txn act	ERa coact inh
COc1cc(C(=S)N2CCCC2)cc(OC)c1O	4	-10	-8	81	1.2	63*[fluorescence artefact?]
COC(=O)c1oc2nc(C)cc(C)c2c1N	5	-7	0	129	1	57*[fluorescence artefact?]
NCCNC(=S)S	.	.	57*	.	.	.
O=C(Nc1ccc2nn(-c3ccccc3)nc2c1)c1ccco1	6	5	6	142	1.3	15
CCOC(=O)c1c(NC(=O)CSc2nnc(-c3ccc(OC)cc3)o2)sc2c1CCC2	7	15	-3	116	1.3	35
CCOc1ccc(Nc2cc(=O)oc3ccccc23)cc1	9	11	-6	256*	1.1	-5
CC(C)(C)c1nnc2sc(SCC(=O)c3ccccc3)nn2c1=O	4	20	3	100	1.1	-2
CCC(=O)/C=C1/Sc2ccc(OC)cc2N1CC	-2	99*[fluorescence artefact?]	-2	113	0.8	-3
CCOC(=O)c1sc2nc(CC(=O)OC)nc(NCc3ccc(Cl)cc3)c2c1C	-1	8	6	339*[fluorescence artefact?]	0.9	37
O=C(CSc1nc(Nc2ccccc2)nc(N2CCOCC2)n1)N1CCCC1	1	-3	4	92	1	-7
Cc1ccc(C)c(OCC(=O)NCCN(C)C)c1	0	-3	-13	98	1	-6
COc1cc(NC(=O)c2cccs2)c(C(=O)OCC(=O)NC(=O)NCc2ccccc2)cc1OC	4	1	-418	344*	1.1	39
Cc1nn(C)c(C)c1N=Cc1c(O)ccc2ccccc12	9	68*[fluorescence artefact?]	8	96	1.2	-4
CN=C(N)/N=C(\N)Nc1cc2ccccc2c2ccccc12	.	.	11	.	.	.
O=C(O)c1cc(-c2ccco2)nc2ccccc12	2	82*[fluorescence artefact?]	10	38	1.2	74*
Cc1cccc(NC(=O)Cc2noc3ccccc23)c1	8	9	5	125	2.1*	3
CCC(=O)Nc1sccc1C(=O)OC	.	-4	3	116	1	0
O=C(Nc1ccc2c(c1)OCO2)C1CCN(C(=O)CSc2ncnc3ccccc23)CC1	8	46	0	60	1.2	55*[fluorescence artefact?]
CC(C)CNc1nc2ncnc(N)c2[nH]1	.	.	16	.	.	.
Cc1ccc(C)c(C(=O)Nc2c(C(N)=O)oc3ccccc23)c1	5	90*[fluorescence artefact?]	11	111	1.1	-1
Cc1ccc(C)c(NC(=O)Cn2nc(C)c3ccccc3c2=O)c1	10	3	4	296*[fluorescence artefact?]	1	18
Cc1nn(-c2ccccc2)c2nc(N)c(C#N)c(-c3ccc(F)cc3)c12	4	13	2	215*[fluorescence artefact?]	1.1	13
CCCS(=O)(=O)O	.	.	0	.	.	.
CCOCCn1cnc2sc(C(=O)Nc3nc(C)c(C(=O)OCC)s3)c(C)c2c1=O	.	.	.	.	1.2	.
CCOc1ccc2nc(COC(=O)c3ccco3)c(C(C)=O)[n+]([O-])c2c1	5	22	10	66	1.3	17
SMILES	Candida biofilm	ERb SRC1 inh	Smad3 FoxH1 inh	ERa coact pot	MT1-MMP txn act	ERa coact inh
C=CCNc1nc(-c2ccc(OC)cc2OC)cs1	2	4	20	119	2*	5
CC(=O)Nc1ccc2[nH]c(C)cc(=O)c2c1	0	44	3	33	.	77*
Cc1onc(-c2ccccc2)c1-c1nc2ccccc2c(=O)o1	2	-5	3	95	1.2	-3
CCCCOc1ccc(-c2nnc(-c3ccncc3)o2)cc1	4	2	9	114	1.7	4
O=S(=O)(Nc1ccc(N2CCOCC2)cc1)c1cccs1	3	76*[fluorescence artefact?]	13	6	1.2	97*[fluorescence artefact?]
COc1ccc(-c2nnc(SCC(=O)Nc3sc4c(c3C#N)CCCC4)n2-c2ccccc2)cc1	11	6	17	230*[fluorescence artefact?]	1.2	5
COC(=O)C12CC3CC(C1)CC(n1cnc(Cl)n1)(C3)C2	16	-2	5	102	2.3*	1
